Bioassay records: PubChem BioAssay, The Scripps Research Institute Molecular Screening Center
An excerpt weighted towards active compounds, which were near 1.3% of everything screened.
S1P4 antagonist: blocks the human S1P4 receptor; O95977; S1P4-expressing cells, antagonist mode, reporter read-out; inhibition, % at 4.98 µM; 0.26% of 220,000 active; in the data active = inhibition above about 29%;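 note: 0% = wells stimulated with agonist and 100% = vehicle wells without agonist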
S1P4 ag: human S1P4 receptor agonism; O95977; S1P4-expressing cell line, agonist reporter assay; activation, % at 4.98 µM; 0.35% of 220,000 active; in the data active = activation above about 11%;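 note: 0% = DMSO vehicle and 100% = reference agonist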
S1P3 antag: S1P3 (human) receptor antagonism | Q99500 | CHO S1P3 NFAT-BLA reporter, FRET fluorescence, antagonist mode | inhibition, % at 4.98 µM | 0.27% of 170,000 active | AID 485;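 active = inhibition above the plate cutoff, the mean inhibition of test wells on that plate plus 3 SD, cut at about 28% in these data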;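 note: cells challenged with S1P at its EC80 of 0.8 µM; blue over green emission ratio from cleaved BLA substrate after 4 h stimulation; 0% = S1P-stimulated wells and 100% = unstimulated DMSO-only wells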
GALR2 agonist: agonists of human galanin receptor 2 (GALR2); AID 803; activation, % (concentration not given with the values); 0.48% of 140,000 active; O43603; GALR2-expressing cells, agonist activation read-out; in the data active = activation above about 5%, passing the limit was not always enough;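 note: 0% = vehicle buffer wells and 100% = reference agonist at full effect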
Target sequence (O43603 whole entry, looked up): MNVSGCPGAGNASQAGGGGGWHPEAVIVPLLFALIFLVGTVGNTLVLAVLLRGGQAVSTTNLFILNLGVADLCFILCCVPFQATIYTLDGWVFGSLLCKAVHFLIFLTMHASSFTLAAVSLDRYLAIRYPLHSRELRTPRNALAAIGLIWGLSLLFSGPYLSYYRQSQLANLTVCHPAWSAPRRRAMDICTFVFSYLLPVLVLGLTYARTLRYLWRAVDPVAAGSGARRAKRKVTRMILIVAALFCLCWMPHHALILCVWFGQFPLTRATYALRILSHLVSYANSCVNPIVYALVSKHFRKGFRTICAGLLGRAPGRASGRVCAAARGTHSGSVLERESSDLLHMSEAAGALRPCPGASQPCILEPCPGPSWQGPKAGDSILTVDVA
GALR2 blocker: GALR2 (human) receptor antagonism. GALR2-expressing cells, antagonist mode. inhibition, % at 4 µM. 0.39% of 140,000 active. AID 828; in the data active = inhibition above about 27%;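 note: cells stimulated with galanin 1-16 at roughly its EC80; 0% = agonist challenge control and 100% = basal control without agonist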
S1P4 agonist cf: confirmation of human S1P4 receptor agonists. shares compounds with S1P4 ag. S1P4 agonist cell-based reporter assay. activation, % at 4.98 µM. 7% of 740 active. AID 1523; in the data active = activation above about 12%;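 note: 0% = vehicle and 100% = full reference agonist response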
S1P1 ag: counter-screen for S1P4 agonists: agonists of human S1P1 | 4% of 740 active | shares compounds with S1P4 ag | activation, % at 4.98 µM | S1P1 agonist cell-based assay, activation; in the data active = activation above about 21%;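 note: 0% = vehicle wells and 100% = reference agonist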
* = called active by the depositor; . = no result shown.

SMILES	S1P4 antagonist	S1P4 ag	S1P3 antag	GALR2 agonist	GALR2 blocker	S1P4 agonist cf	S1P1 ag
O=C1N(c2ccccc2)C[C@@H]2C[C@@H](c3cc4ccccc4o3)N3CCC[C@@]123	17	0	4	.	.	.	.
CC(=O)N(CCCc1ccc(C(C)(C)C)cc1)CCCN(C)C	-14	-1	9	-2	-9	.	.
CC(=O)c1sc(-c2c(C)nc3sccn23)nc1C1CCCC1	.	.	0	.	.	.	.
CCCc1nn(C)c(C(N)=O)c1[N+](=O)[O-]	-15	12*	1	.	.	-1	3
Cc1cc(C)c2c(=O)[nH]c(SCC(=O)NCCc3ccccc3)nc2n1	-28	12*	.	-1	-1	-2	-2
N#Cc1ccccc1NC(=O)CSc1nnc(-c2ccncc2)o1	-10	1	-13	.	.	.	.
Cc1ccc(CCC(=O)Nc2ccccc2F)s1	-8	185*	-1	.	.	-2	-3
COc1ccc(Nc2ncnc3c2cnn3-c2ccccc2)cc1OC	-5	0	23	-1	5	.	.
COc1ccc(C2(O)CN(c3ccc(C)cc3)C3=[N+]2CCCC3)cc1 (stereo not drawn)	5	2	-10	.	.	.	.
COc1ccc(OC)c(S(=O)(=O)NC(N)=NCCc2ccccc2OC)c1	2	23*	-21	.	.	-1	-5
CC(=O)N(CCCN(C)C)Cc1ccccn1	4	20*	-21	.	.	-2	-7
Cc1ccc(-n2cccn2)c(CN2CCCC(C(=O)c3ccc4c(c3)OCO4)C2)c1 (stereo not drawn)	-8	2	10	.	.	.	.
CCN(CC)C(=O)/C(=C\c1cccc([N+](=O)[O-])c1)NC(=O)c1ccco1	-32	1	-13	0	-1	.	.
Cc1nc(Cl)c2c(n1)NC1=C(O2)C(=O)CCC1	-3	14*	-6	-2	-10	-2	4
O=C(NCc1ccc(F)cc1)C1CCN(C(=O)NCc2ccccc2)CC1	7	-3	6	-4	-5	.	.
COc1cccc(NC(=S)N(CCc2c(C)[nH]c3ccccc23)Cc2cccs2)c1	-8	16*	21	0	9	-2	-2
O=S(=O)(NCc1ccccc1F)c1cccc(S(=O)(=O)N2CCOCC2)c1	-6	2	-4	.	.	.	.
Cc1cc(C(=O)CSc2nc3ccccc3c(=O)[nH]2)c(C)n1CC1CCCO1 (stereo not drawn)	-8	53*	12	.	.	0	8
CC(=O)Nc1ccccc1C(=O)C(=O)O	0	13*	.	-4	1	-2	0
Nc1c(C(=O)NCCN2CCOCC2)c2nc3ccccc3nc2n1-c1ccccc1	-5	4	-65	2	1	.	.
O=C(CN1C(=O)NC2(CCSC2)C1=O)N1CCN(c2ccc(F)cc2)CC1 (stereo not drawn)	-10	18*	.	-1	-3	-1	-4
O=C(c1cc2ccccc2o1)N1CCN(S(=O)(=O)/C=C/c2ccccc2)CC1	-33	1	2	.	.	.	.
CC(=O)C1=C(C)NC(SCC(=O)c2ccc(Cl)cc2Cl)=C(C#N)C1c1ccco1 (stereo not drawn)	-30	24*	23	1	4	26*	-8
N/C(Cc1nc2ccccc2s1)=N\O	-9	0	1	.	.	.	.
COCCNC(=O)/C(C#N)=c1\s/c(=C\c2ccccc2OC(F)F)c(=O)n1Cc1ccccc1	-9	12*	-2	.	.	-2	3
SMILES	S1P4 antagonist	S1P4 ag	S1P3 antag	GALR2 agonist	GALR2 blocker	S1P4 agonist cf	S1P1 ag
CCOCCCn1c(=NC(C)=O)c(C#N)cc2c(=O)n3ccccc3nc21	-26	25*	-8	.	.	6	11
Cc1ccc(C(=O)N(C)c2ccc(OCC(=O)N3c4ccc(C)cc4C4CN(C)CCC43)cc2)cc1 (stereo not drawn)	-24	1	-19	.	.	.	.
O=C(Cc1ncc(C(F)(F)F)cc1Cl)NCCc1ccccn1	6	13*	1	.	.	-1	5
CCCNc1ccc(C(=O)OCC)cc1[N+](=O)[O-]	-9	34*	-14	.	.	-2	8
COc1ccc(-c2cc3nc4c(c(N5CCC6(CC5)OCCO6)n3n2)CCC4)cc1	-6	2	12	.	.	.	.
CCc1ccc(NC(=O)CC2C(=O)N(c3cccc(C)c3)C(=O)N2C2CC2)cc1 (stereo not drawn)	-9	0	-10	.	.	.	.
COc1cc(C(=O)NCc2ccccc2)cc(Br)c1OC	-8	0	0	0	5	.	.
CC1Cc2ccccc2N1C(=O)NC1CC(=O)N(c2ccc3c(c2)OCCO3)C1 (stereo not drawn)	1	1	0	.	.	.	.
COc1ccc(C2CC(c3ccc(Br)cc3)=NN2C(=O)c2cccnc2)cc1 (stereo not drawn)	-17	12*	7	0	-16	0	2
CC(C)CNC(=O)COC(=O)CNC(=O)c1cc(Cl)cc([N+](=O)[O-])c1	-5	-1	-17	0	15	.	.
COc1cc(S(=O)(=O)NCc2cccnc2)c(OC)cc1Br	-2	-3	.	-3	-3	.	.
CN=C(Nc1cc(C)nn1CCC#N)c1ccccc1	4	0	-18	0	4	.	.
C/C(=N/NC(N)=S)c1cc2ccc(O)cc2oc1=O	-50	39*	-11	.	.	18*	16
Cc1cc(C=NCCCO)c(C)n1-c1cc(Cl)ccc1Cl	-15	13*	2	.	.	21*	4
C/C(=N\NC(=O)C(C)n1nc(C)c([N+](=O)[O-])c1C)c1ccccc1O (stereo not drawn)	-13	103*	0	-2	10	-1	10
O=C(N/C(=C\c1cccc([N+](=O)[O-])c1)C(=O)N(CCO)CCO)c1ccco1	4	-1	-5	.	.	.	.
COc1ccc(/C=N/NC(=O)CCc2n[nH]c(=O)[nH]c2=O)cc1OC	-17	3	-9	-1	-3	.	.
Cc1ccc(S(=O)(=O)N(C)C)cc1NC(=O)COC(=O)c1n[nH]c(=O)c2ccccc12	-10	25*	-1	.	.	0	-3
Oc1ccc(-n2cnnn2)cc1	5	30*	.	-1	-2	-2	-9
CCOC(=O)Cc1csc(NC(=O)CC)n1	-11	1	-7	-3	-6	.	.
Cc1c(Br)c(C(=O)NNC(=O)c2ccc(C(C)(C)C)cc2)nn1C	-5	1	11	.	.	.	.
COc1ccc(C2(C#N)CCC(=O)N2c2ccccc2)cc1 (stereo not drawn)	-1	1	5	.	.	.	.
Cc1nn(C(C)C(=O)c2cccc(Cl)c2)c(C)c1[N+](=O)[O-] (stereo not drawn)	-6	-2	-5	.	.	.	.
COc1cc(C(=O)NCc2ccncc2)cc(OC)c1OC	-11	14*	4	.	.	-2	-2
Cc1ccc(-n2nc3c(n2)/C(=N/O)CC/C3=N\O)cc1	7	0	.	1	0	.	.
Cc1ccc(/C(=N/Nc2nc3ccccc3s2)C2=C(O)c3ccccc3C2=O)cc1	4	-1	-8	.	.	.	.
CCOC(=O)N1CCC(N2Cc3cccc(C(=O)Nc4ccc(CC)cc4)c3C2=O)CC1	-9	12*	.	-1	-7	-3	-3
